Our source for the Potency values is PubChem BioAssay AID1468 (National Center for Advancing Translational Sciences (NCATS), 2008).

The campaign covered roughly 280,000 compounds. About 1,100 (0.39%) were called active. Where a call stands in place of a potency, no number is given. Inconclusive results (about 7%) are left out. The call rests on the fitted dose curve; in most records, active means well fitted inhibition curve with a large enough effect; inconclusive means small, poorly fitted or top-dose-only effect, or effect the other way; inactive means flat fitted curve, though single readings scatter. Only a selection was taken, and actives are over-represented in it overall.
Potency means the concentration at half of the fitted maximal effect.

Sequence of Microtubule-associated protein tau (Homo sapiens) (P10636 561-689 P618L limits assumed): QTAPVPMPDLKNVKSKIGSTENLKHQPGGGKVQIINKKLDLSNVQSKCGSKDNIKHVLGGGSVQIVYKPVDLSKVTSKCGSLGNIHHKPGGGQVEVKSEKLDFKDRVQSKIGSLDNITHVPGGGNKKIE

This assay concerns the target Microtubule-associated protein tau (Homo sapiens) (UniProt P10636). Briefly: qHTS for Inhibitors of Tau Fibril Formation, Fluorescence Polarization. Further: nearly all actives have a fitted effect of over 55% in size. The settings on record: K18 P301L tau heparin fibrillization, Alexa594 FP, 6 h; series mostly up to 57.7 µM. An excerpt: NIH Molecular Libraries Probe Production Network [MLPCN]
NIH Chemical Genomics Center [NCGC]
Assay Provider: Carlo Ballatore, University of Pennsylvania
The microtubule-associated protein tau is an abundant protein in the axons of neurons that stabilizes microtubules. With its ability to modulate microtubule dynamics, tau contributes directly or indirectly, to key structural and regulatory cellular functions. Particularly important is the influence tau exerts on axonal transport, which allows signaling molecules, trophic factors and other essential cellular constituents to travel along the axons. Under pathological conditions, tau becomes sequestered into insoluble aggregates called neurofibrillary tangles. This phenomenon is believed to have pathological consequences by promoting axonal transport deficits that ultimately lead to synaptic dysfunction and neuronal loss. To identify inhibitors of tau aggregation, a heparin-induced tau fibril formation assay was used that employed a recombinantly expressed fragment of tau, K18 (Q242-E372), bearing a P301L mutation (Gustke et al. 1994; Hong et al. 1998).
Gustke, N., B. Trinczek, et al. (1994). "Domains of tau protein and interactions with microtubules." Biochemistry 33(32): 9511-22.
Hong, M., V. Zhukareva, et al. (1998).
Li, W. and V. M. Lee (2006). "Characterization of two VQIXXK motifs for tau fibrillization in vitro." Biochemistry 45(51): 15692-701.
von Bergen, M., S. Barghorn, et al. (2001). "Mutations of tau protein in frontotemporal dementia promote aggregation of paired helical filaments by enhancing local beta-structure." J Biol Chem 276(51): 48165-74.
NCGC Assay Protocol Summary:
For screening, 2 uL/well human K18 P301L (15 uM unlabeled and 0.24 uM Alexa 594-labeled tau final concentrations) in reagent buffer (100 mM sodium acetate pH 7) was dispensed into black solid 1536-well plates (Grenier) using a solenoid-based dispenser. Following transfer of 23 nL compound or DMSO vehicle by a pin tool, 2 uL/well heparin (20 uM final concentration) in reagent buffer was added and the plate centrifuged 15 s at 1000 RPM. Plates were incubated 6 hr at 37 C and then 1 uL/well ThT (30 uM final concentration) was added. After a 1 hr ambient incubation, the plates were read by an Envision (Perkin Elmer) to monitor Alexa 594 FP (555 nm excitation and 632 nm emission).
Keywords: NIH Roadmap, MLPCN, MLI, MLSMR, NCGC, qHTS, tau, tauopathies, Alzheimer's disease, fibril, neurodegeneration, aggregation
Turning to `COc1ccc(-c2cn3c(C)c(C(=O)Nc4cc(C)cc(C)c4)sc3n2)cc1`, the Potency result was “inactive”. For `O=c1[nH]c(=O)c2nc3ccccc3nc2[nH]1` the value was “inactive”; for `Cc1ccc(C)c(S(=O)(=O)c2nnn3c2nc(N2CCOCC2)c2sccc23)c1`, “inactive”; for `COc1ccc(OC)c(NC(=O)Cn2c(=O)n(Cc3ccccc3)c(=O)c3ccccc32)c1`, “inactive”.

Turning to `O=C1OC(NC(=O)c2ccccc2)C(N2CCOCC2)=C1Cl` (configuration not stated), the Potency entry is “inactive”. As for `COc1ccc2c(Sc3ccc(C)cc3)c(C(=O)NC(C)c3ccccc3)[nH]c2c1` (configuration not stated), the Potency entry is “inactive”. For `Cc1cc(C)cc(NS(=O)(=O)c2ccc3[nH]cc(C(=O)N4CCCCC4)c(=O)c3c2)c1` the value was “inactive”; for `N#C/C(=C\C1=C(N2CCOCC2)C(=C\c2ccccc2)/CC1)C(=O)Nc1ccccc1F`, 25.1 µM (active); for `COc1ccc(OC)c2sc(N3CCN(C(=O)C4COc5ccccc5O4)CC3)nc12` (configuration not stated), “inactive”. The same measure for `COc1cccc(Nc2nc3ccccc3c3nncn23)c1`: “inactive”. For `c1ccc2c(NCC3CCCO3)nc(-c3ccncc3)nc2c1` (configuration not stated) the value was “inactive”. As for `Cc1ccc(N(C)C(=O)C2CCN(S(=O)(=O)c3ccc4c(c3)CCCN4C(=O)C3CCC3)CC2)cc1`, the Potency entry was “inactive”. The same measure for `COc1ccc(C2CC(=O)N(Cc3ccccc3C)c3c2c(C)nn3-c2nc(C)cc(C)n2)c(OC)c1` (configuration not stated): “inactive”; for `COc1ccccc1N1CCN(C2C(=O)c3ccccc3N2C(C)=O)CC1` (configuration not stated): “inactive”; for `COc1ccc(-c2cn3nc(N4CCCC(C(=O)NCCCOC(C)C)C4)sc3n2)cc1` (configuration not stated): “inactive”. The same measure for `COc1ccc(-n2c(SCC(N)=O)nc3c(oc4ccccc43)c2=O)cc1`: “inactive”; for `Cc1cc(NC(=O)Nc2ccc(Cl)cc2)n(-c2ccccc2)n1`: “inactive”; for `CN(c1ccccc1)c1nc(N)c([N+](=O)[O-])c(NCc2ccco2)n1`: “inactive”. For `CSc1ccc(S(=O)(=O)NC2CCCCC2)cc1` the value was “inactive”; for `O=C(Nc1ccc(Br)cc1)c1ccc(Br)c(S(=O)(=O)NCc2ccccc2)c1`, 12.6 µM (active). Consider `Cc1ccc(-c2nn(-c3ccccc3)cc2/C=C/C(=O)Nc2cccc(S(N)(=O)=O)c2)cc1`, for which the Potency was 14.1 µM (active). Take `COc1ccc(N(C(=O)c2cccnc2)S(=O)(=O)c2ccc3c(c2)n(C)c(=O)n3C)cc1`: the Potency entry is “inactive”. In the case of `Cc1cccc(C(=O)N2CCc3cc(CNC(=O)Cc4ccc(F)cc4)ccc32)c1`, the Potency entry is “inactive”.

Take `O=C(COC(=O)CCCSc1nc2ccccc2[nH]1)Nc1ccc(Oc2ccccc2)cc1`: the Potency is 15.8 µM (active). For `COc1ccc(Nc2nc(Cl)nc(NCc3ccco3)n2)cc1` the value was “inactive”. For `Oc1c(C=Nc2cccc3nsnc23)ccc2ccccc12` the value was 3.98 µM (active).

With `COc1ccc(/C=N/S(=O)(=O)c2ccccc2)cc1OC`, the Potency entry was “inactive”.
